In paper PMC7862700, “An all-to-all approach to the identification of sequence-specific readers for epigenetic DNA modifications on cytosine”:

Tests used:
Assay in all cases: DAPPL (digital affinity profiling via proximity ligation, sequencing); 10 mM Tris-HCl pH 7.5, 50 mM NaCl, 1 mM DTT, 4% glycerol, room temperature, 30 min; GST-TFs on glutathione beads, 16-mer random dsDNA library, 0.1% formaldehyde crosslink after washing; high values mean tight binding
Settings in all cases: protein: recombinant; tags: N-terminal GST; dsDNA, one strand shown
ERF = biological target: T1, ERF (Homo sapiens, UniProt P50548 1-548)
T1 sequence: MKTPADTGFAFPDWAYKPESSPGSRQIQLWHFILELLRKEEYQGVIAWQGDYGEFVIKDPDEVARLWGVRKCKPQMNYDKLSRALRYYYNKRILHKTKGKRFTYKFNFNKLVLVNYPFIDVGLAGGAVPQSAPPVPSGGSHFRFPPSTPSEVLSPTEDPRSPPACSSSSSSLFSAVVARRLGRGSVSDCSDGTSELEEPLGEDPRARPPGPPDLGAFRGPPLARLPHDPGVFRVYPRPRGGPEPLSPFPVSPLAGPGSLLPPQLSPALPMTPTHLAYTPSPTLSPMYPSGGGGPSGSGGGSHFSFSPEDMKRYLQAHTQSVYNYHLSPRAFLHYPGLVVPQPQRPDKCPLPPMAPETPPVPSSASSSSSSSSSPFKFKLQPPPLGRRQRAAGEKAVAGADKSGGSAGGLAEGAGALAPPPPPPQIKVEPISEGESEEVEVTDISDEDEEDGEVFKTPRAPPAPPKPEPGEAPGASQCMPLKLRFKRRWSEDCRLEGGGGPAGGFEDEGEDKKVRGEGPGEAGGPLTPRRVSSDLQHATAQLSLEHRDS
Procedure, shortened: (§1)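 GST fusions of human transcription factors were expressed in yeast and captured with glutathione beads. Once given DNA barcodes and pooled alongside a tag-only sample, they were incubated for 30 min at room temperature with 200 nmole of a random double-stranded 16-mer DNA library in Tris/NaCl/DTT/glycerol buffer, then washed, crosslinked (0.1% formaldehyde), proximity-ligated, PCR-amplified and sequenced on an Illumina NextSeq500. The binding signal of each hexamer is its read frequency for a factor divided by its frequency for the tag-only sample.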

ETV3L = biological target: T2, ETV3L (Homo sapiens, UniProt Q6ZN32 1-361)
T2 sequence: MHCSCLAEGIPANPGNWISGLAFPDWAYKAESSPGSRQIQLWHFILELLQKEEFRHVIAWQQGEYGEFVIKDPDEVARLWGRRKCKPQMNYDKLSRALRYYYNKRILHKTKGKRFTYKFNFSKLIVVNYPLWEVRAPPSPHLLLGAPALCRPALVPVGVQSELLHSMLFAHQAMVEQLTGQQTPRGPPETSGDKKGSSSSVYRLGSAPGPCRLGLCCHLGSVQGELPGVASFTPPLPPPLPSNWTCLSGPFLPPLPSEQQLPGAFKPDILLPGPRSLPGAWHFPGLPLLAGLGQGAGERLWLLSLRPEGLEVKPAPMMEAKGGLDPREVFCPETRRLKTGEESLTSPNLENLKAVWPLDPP
Procedure, shortened: as §1

ETS2 = biological target: T3, ETS2 (Homo sapiens, UniProt P15036 1-469)
T3 sequence: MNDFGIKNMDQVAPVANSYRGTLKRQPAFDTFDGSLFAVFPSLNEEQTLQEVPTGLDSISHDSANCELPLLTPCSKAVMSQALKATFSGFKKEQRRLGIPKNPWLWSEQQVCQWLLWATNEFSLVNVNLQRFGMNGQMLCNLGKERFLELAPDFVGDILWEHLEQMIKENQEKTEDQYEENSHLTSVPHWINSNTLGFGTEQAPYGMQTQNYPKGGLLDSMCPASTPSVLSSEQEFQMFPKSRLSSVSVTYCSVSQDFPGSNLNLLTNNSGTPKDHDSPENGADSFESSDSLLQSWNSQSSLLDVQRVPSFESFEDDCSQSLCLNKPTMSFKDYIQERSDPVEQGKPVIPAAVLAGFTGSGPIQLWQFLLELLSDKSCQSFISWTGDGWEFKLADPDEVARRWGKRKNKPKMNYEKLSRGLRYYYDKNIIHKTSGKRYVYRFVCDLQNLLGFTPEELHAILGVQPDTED
Procedure, shortened: as §1

SPDEF = biological target: T4, SPDEF (Homo sapiens, UniProt O95238 1-335)
T4 sequence: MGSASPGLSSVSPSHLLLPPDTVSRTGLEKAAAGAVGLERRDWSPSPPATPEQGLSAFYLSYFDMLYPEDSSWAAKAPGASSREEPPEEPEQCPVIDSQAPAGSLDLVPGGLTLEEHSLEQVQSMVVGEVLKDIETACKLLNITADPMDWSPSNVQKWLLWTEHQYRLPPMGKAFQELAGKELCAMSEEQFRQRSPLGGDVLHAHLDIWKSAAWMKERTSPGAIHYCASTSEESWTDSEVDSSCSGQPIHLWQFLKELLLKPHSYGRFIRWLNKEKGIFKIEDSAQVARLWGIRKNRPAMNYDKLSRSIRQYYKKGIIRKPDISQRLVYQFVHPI
Procedure, shortened: as §1

ETV7 = biological target: T5, ETV7 (Homo sapiens, UniProt Q9Y603 1-341)
T5 sequence: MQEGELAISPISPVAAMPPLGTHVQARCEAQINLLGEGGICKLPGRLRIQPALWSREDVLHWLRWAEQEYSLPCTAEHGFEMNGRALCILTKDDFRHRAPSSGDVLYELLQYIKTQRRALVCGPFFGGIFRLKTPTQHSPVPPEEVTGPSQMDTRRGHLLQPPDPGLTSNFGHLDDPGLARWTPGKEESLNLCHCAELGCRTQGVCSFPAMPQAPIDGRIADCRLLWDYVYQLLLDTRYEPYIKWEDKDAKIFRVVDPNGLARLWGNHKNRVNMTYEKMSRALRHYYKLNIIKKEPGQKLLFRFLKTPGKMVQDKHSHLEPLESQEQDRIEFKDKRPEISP
Procedure, shortened: as §1

ELF5 = biological target: T6, ELF5 (Homo sapiens, UniProt Q9UKW6-2 1-255)
T6 sequence: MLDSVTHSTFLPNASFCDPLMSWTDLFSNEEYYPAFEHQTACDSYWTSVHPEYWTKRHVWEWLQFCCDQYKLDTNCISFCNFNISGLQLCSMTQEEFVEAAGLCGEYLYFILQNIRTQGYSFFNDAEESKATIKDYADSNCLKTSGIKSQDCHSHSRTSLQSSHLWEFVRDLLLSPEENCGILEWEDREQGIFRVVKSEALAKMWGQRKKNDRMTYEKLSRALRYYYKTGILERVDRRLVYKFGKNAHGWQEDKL
Procedure, shortened: as §1

ETV3 = biological target: T7, ETV3 (Homo sapiens, UniProt P41162-2 1-143)
T7 sequence: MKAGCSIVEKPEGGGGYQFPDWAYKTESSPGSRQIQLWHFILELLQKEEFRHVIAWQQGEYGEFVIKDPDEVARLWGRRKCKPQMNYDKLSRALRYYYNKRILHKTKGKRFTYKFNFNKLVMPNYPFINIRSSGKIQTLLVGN
Procedure, shortened: as §1

ETV6 = ETV6 (Homo sapiens, UniProt P41212 1-452)
Sequence of ETV6 (P41212 whole entry): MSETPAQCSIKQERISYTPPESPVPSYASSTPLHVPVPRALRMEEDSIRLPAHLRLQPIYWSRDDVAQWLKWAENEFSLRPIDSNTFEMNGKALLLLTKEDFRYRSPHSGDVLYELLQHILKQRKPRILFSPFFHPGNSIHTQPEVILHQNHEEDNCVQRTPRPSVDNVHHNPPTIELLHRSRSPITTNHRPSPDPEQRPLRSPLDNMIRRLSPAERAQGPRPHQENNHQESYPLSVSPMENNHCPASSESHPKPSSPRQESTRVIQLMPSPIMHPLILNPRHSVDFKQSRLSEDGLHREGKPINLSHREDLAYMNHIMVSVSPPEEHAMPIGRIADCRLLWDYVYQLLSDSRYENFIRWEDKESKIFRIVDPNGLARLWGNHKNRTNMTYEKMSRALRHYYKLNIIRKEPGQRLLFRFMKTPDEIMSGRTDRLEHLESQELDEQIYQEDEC
Procedure, shortened: as §1

Sequence | binding signal (ERF) | binding signal (ETV3L) | binding signal (ETS2) | binding signal (SPDEF) | binding signal (ETV7) | binding signal (ELF5) | binding signal (ETV3) | binding signal (ETV6)
ACTTTC | 1.63 fold enrichment (6-mer frequency, TF over GST control) | 1.59 fold enrichment (6-mer frequency, TF over GST control) | 1.6 fold enrichment (6-mer frequency, TF over GST control) | 1.51 fold enrichment (6-mer frequency, TF over GST control) | 1.51 fold enrichment (6-mer frequency, TF over GST control) | 1.74 fold enrichment (6-mer frequency, TF over GST control) | 1.63 fold enrichment (6-mer frequency, TF over GST control) | 1.57 fold enrichment (6-mer frequency, TF over GST control)
GCCCTT | 1.11 fold enrichment (6-mer frequency, TF over GST control) | 1.16 fold enrichment (6-mer frequency, TF over GST control) | 1.15 fold enrichment (6-mer frequency, TF over GST control) | 1.26 fold enrichment (6-mer frequency, TF over GST control) | 1.07 fold enrichment (6-mer frequency, TF over GST control) | 1.09 fold enrichment (6-mer frequency, TF over GST control) | 1.14 fold enrichment (6-mer frequency, TF over GST control) | 1.27 fold enrichment (6-mer frequency, TF over GST control)
CTGGTT | 1.2 fold enrichment (6-mer frequency, TF over GST control) | 1.35 fold enrichment (6-mer frequency, TF over GST control) | 1.29 fold enrichment (6-mer frequency, TF over GST control) | 1.39 fold enrichment (6-mer frequency, TF over GST control) | 1.28 fold enrichment (6-mer frequency, TF over GST control) | 1.38 fold enrichment (6-mer frequency, TF over GST control) | 1.45 fold enrichment (6-mer frequency, TF over GST control) | 1.32 fold enrichment (6-mer frequency, TF over GST control)
ACTTTT | 1.26 fold enrichment (6-mer frequency, TF over GST control) | 1.25 fold enrichment (6-mer frequency, TF over GST control) | 1.25 fold enrichment (6-mer frequency, TF over GST control) | 1.25 fold enrichment (6-mer frequency, TF over GST control) | 1.36 fold enrichment (6-mer frequency, TF over GST control) | 1.26 fold enrichment (6-mer frequency, TF over GST control) | 1.31 fold enrichment (6-mer frequency, TF over GST control) | 1.34 fold enrichment (6-mer frequency, TF over GST control)
TTTACA | 1.28 fold enrichment (6-mer frequency, TF over GST control) | 1.23 fold enrichment (6-mer frequency, TF over GST control) | 1.25 fold enrichment (6-mer frequency, TF over GST control) | 1.15 fold enrichment (6-mer frequency, TF over GST control) | 1.22 fold enrichment (6-mer frequency, TF over GST control) | 1.22 fold enrichment (6-mer frequency, TF over GST control) | 1.22 fold enrichment (6-mer frequency, TF over GST control) | 1.17 fold enrichment (6-mer frequency, TF over GST control)
AATCTC | 1.27 fold enrichment (6-mer frequency, TF over GST control) | 1.15 fold enrichment (6-mer frequency, TF over GST control) | 1.19 fold enrichment (6-mer frequency, TF over GST control) | 1.14 fold enrichment (6-mer frequency, TF over GST control) | 1.2 fold enrichment (6-mer frequency, TF over GST control) | 1.29 fold enrichment (6-mer frequency, TF over GST control) | 1.2 fold enrichment (6-mer frequency, TF over GST control) | 1.26 fold enrichment (6-mer frequency, TF over GST control)
CTGATT | 1.21 fold enrichment (6-mer frequency, TF over GST control) | 1.26 fold enrichment (6-mer frequency, TF over GST control) | 1.26 fold enrichment (6-mer frequency, TF over GST control) | 1.21 fold enrichment (6-mer frequency, TF over GST control) | 1.24 fold enrichment (6-mer frequency, TF over GST control) | 1.19 fold enrichment (6-mer frequency, TF over GST control) | 1.17 fold enrichment (6-mer frequency, TF over GST control) | 1.17 fold enrichment (6-mer frequency, TF over GST control)
